The results in this text go back to PubChem BioAssay AID686979 (National Center for Advancing Translational Sciences (NCATS), 2013).

Molecules are shown by their SMILES. About 50,000 (12%) of roughly 420,000 compounds were called active. A call without a number means that no potency is given here. Another 26% or so got no clear call; they are omitted. This is one part of a sample in which actives are shown more often than they occur. The call rests on the fitted dose curve; in most records, active means well fitted inhibition curve with a large enough effect; inconclusive means small, poorly fitted or top-dose-only effect; inactive means flat fitted curve, though single readings scatter.
Potency means the concentration at half of the fitted maximal effect.

A short description of this test: qHTS for Inhibitors of human tyrosyl-DNA phosphodiesterase 1 (TDP1): qHTS in cells in presence of CPT. Further: nearly all actives have a fitted effect of over 55% in size. The following applies: chicken DT40 Tdp1-/-;hTDP1 cells + 20 nM CPT, ATP luminescence, 48 h; series mostly up to 46.2 µM. The method in brief:
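Chicken DT40 Tdp1-/- cells stably complemented with human TDP1 were seeded at 400 cells/well in medium containing 20 nM camptothecin, exposed to pin-transferred compounds, and grown at 37 °C for at least 48 hr. Viability was read as ATP luminescence.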
In general terms: Quantitative high-throughput screening tests each substance at several concentrations.
For the compound `Cc1nn(CC(=O)NCC2CCCO2)c(=O)c2cc3ccccc3n12` (stereo not given), the Potency result is “inactive”. Turning to `Cc1ccc(CNC(=O)c2ccc(CS(=O)Cc3cccc(Cl)c3)o2)cc1` (stereo not given), the Potency entry was “inactive”.

Turning to `O=C(O)C(c1ccccc1)N1C(=O)/C(=C\c2ccc(-c3cccc(Cl)c3)o2)SC1=S` (stereo not given), the Potency result was “inactive”.

As to `O=C(CN1C(=O)NC2(CCOc3ccccc32)C1=O)NCc1ccc(F)cc1` (stereo not given), the Potency result was “inactive”.

On to `Cn1c(=O)cc(SCC(=O)N2CCCC2)c2cc(Cl)ccc21`, for which the Potency entry is “inactive”. On the same count and under the same terms, the value for `CCOC(=O)C1=CC[C@@H](c2ccccc2)N(S(=O)(=O)c2ccc(C)cc2)[C@H]1c1cccc(OC)c1` was 23.1 µM (active); that for `COc1cc(NS(=O)(=O)c2ccc(NC(=O)c3ccc(S(=O)(=O)N4CCCCC4)cc3)cc2)ncn1` was “inactive”; that for `COc1ccc(S(=O)(=O)N2CCN(C(=O)c3cc(C)oc3C)CC2)cc1` was “inactive”.

Regarding `COc1ccc(C(=O)NCC(=O)N/N=C/c2ccc([N+](=O)[O-])o2)cc1OC`, the Potency was 2.31 µM (active). Same read-out and setting: as for `O=C(c1cccc(C(=O)N2CCN(c3ccc(F)cc3)CC2)c1)N1CCN(c2ccc(F)cc2)CC1`, the figure is 14.6 µM (active); as for `Brc1nc2ncnc(NCc3ccco3)c2[nH]1`, “inactive”; as for `O=C(Nc1c2c(nn1-c1ccccc1)CS(=O)(=O)C2)C1CCCC1`, “inactive”. Turning to `CCCCCc1ccc(-c2ccc(C(=O)O)cc2)nc1`, the Potency entry was “inactive”. Consider `NS(=O)(=O)c1ccc(N=Cc2ccc(Br)s2)cc1`, for which the Potency result was “inactive”. `CCOCCCNC(=S)Nc1ccc2nc(N3CCN(CC)CC3)cc(C)c2c1`: the Potency result is “inactive”. Take `CCc1nc2ccccc2c(C(=O)OC2CCCCC2=O)c1C` (stereo not given): the Potency entry is “inactive”. `Cc1c(NC(=O)C(C)OC(=O)c2c3c(nc4ccccc24)CCC(C)C3)c(=O)n(-c2ccccc2)n1C` (stereo not given): the Potency was 13 µM (active). For the compound `CCCn1nc(C(=O)NNC(=O)CSCC(=O)Nc2cc(C)on2)c2ccccc2c1=O`, the Potency entry is “inactive”. Turning to `CCCCNC(=S)N/N=C1\CCCCc2ccccc21`, the Potency is 23.1 µM (active). The same measure, in the same setting: the value for `Cc1cc(C)cc(NC(=O)C(OC(=O)c2ccc(O)cc2)c2ccccc2)c1` (stereo not given) was “inactive”; that for `CCCc1cc(=O)oc2c(C)c(OCC(=O)Nc3ccccn3)ccc12` was “inactive”. As to `CCc1nnc(NC(=O)CSCc2cc(=O)n3cc(C)sc3n2)s1`, the Potency entry is “inactive”.

`COc1ccc(-c2nc(S(=O)(=O)c3ccccc3)c(N3CCCCC3)o2)cc1`: the Potency was 23.1 µM (active).

As for `c1ccc(-n2cccc2)c(N2CCCCC2)c1`, the Potency result was “inactive”. On the same count and under the same terms, the value for `Cc1ccc(-c2noc(CSc3nnc(-c4cccs4)n3C)n2)cc1` was “inactive”; that for `CNc1ccc([N+](=O)[O-])cc1C(=O)O` was “inactive”; that for `CC(=O)CC[C@@H](C)O[C@@H]1OC(C)[C@H](O)CC1O` (stereo not given in full) was “inactive”. For the compound `CCn1c(-c2cccnc2Cl)nc2cc(C)c(C)cc21`, the Potency entry is “inactive”. `COCCNC(=O)CCCn1c(=O)c2ccccc2n(Cc2cccc([N+](=O)[O-])c2)c1=O`: the Potency entry is “inactive”. Take `Cc1cn(C)c(CC(=O)NCc2ccc(Cl)cc2)c1C(=O)O`: the Potency entry was “inactive”. On to `CCN(CC)c1ccc(NC(=O)CN2C(=O)c3cccnc3Oc3ccc(Cl)cc32)c(C)c1`, for which the Potency was 9.2 µM (active). Turning to `Cc1csc(=Nc2ccccc2)n1CCO`, the Potency entry was “inactive”. For the compound `O=C(CCNC(=O)c1ccc(Br)cc1)NCCCc1ccccc1`, the Potency entry is “inactive”. For `CCN1CCc2nc3sc(C(=O)Nc4ccccc4OC(F)(F)F)c(N)c3cc2C1`, the Potency was 16.4 µM (active).

In the case of `CCc1ccc(N2C(=O)CN(S(=O)(=O)CC)CC2(C)C(=O)NC2CCCCC2)cc1` (stereo not given), the Potency entry is “inactive”. In the case of `Cc1cc(C)n(CCC(=O)N2CCN(S(=O)(=O)c3ccc(C)c(C)c3)CC2)n1`, the Potency result was “inactive”. Turning to `COC(=O)/C=C(\Oc1ccccc1)C1(O)CCCCC1`, the Potency result was “inactive”.

For the compound `COC(=O)C1=C(C)Nc2ncnn2C1c1ccco1` (stereo not given), the Potency result was “inactive”. With `Cc1onc(-c2ccccc2)c1C(=O)N1CCOCC1`, the Potency entry was “inactive”. Consider `C[C@H]1CN([C@@H](C)CO)S(=O)(=O)c2ccc(-c3cccc(F)c3)cc2O[C@@H]1CN(C)C`, for which the Potency result is “inactive”.

With `Cc1ccccc1CSc1nc(-c2ccccc2)nc2c1Cc1c(CO)cnc(C)c1O2`, the Potency entry was “inactive”.

With `O=C(O)CSc1ccc(S(=O)(=O)N2CCCC2)cn1`, the Potency result was “inactive”.

Consider `CCOc1ccc(C(=O)Nc2cccc(-c3ccc4nncn4n3)c2)cc1`, for which the Potency is 20.6 µM (active).

As to `CCOC(=O)c1ccccc1CN1C(=O)c2ccccc2S1(=O)=O`, the Potency result was “inactive”. For `COc1cc2c(=O)c(S(=O)(=O)c3ccc(C(C)C)cc3)cn(Cc3ccccc3C)c2cc1OC`, the Potency is 6.51 µM (active). As for `Cc1cccc(-n2ncc3c(=O)[nH]c(SCC(=O)Nc4cc(C)on4)nc32)c1`, the Potency entry was “inactive”.

For `COc1ccc(N2CCN(CCCNC(=O)C3CCN(S(=O)(=O)N4CCOCC4)CC3)CC2)cc1`, the Potency entry is “inactive”.

`O=C(NC1CCCC1)C1c2ccccc2OCC(=O)N1Cc1ccccc1` (stereo not given): the Potency result was “inactive”. As for `Cc1ccc(CC(=O)Nc2ccc(OC(F)F)c(Cl)c2)cc1C`, the Potency entry is “inactive”.

As for `COc1ccc(-c2nc(CS(=O)CC(=O)N3CCc4ccccc4C3)c(C)o2)cc1` (stereo not given), the Potency is 16.4 µM (active).

Consider `Cc1ccc(C)c(NC(=O)CSc2nc3c(oc4ccccc43)c(=O)n2-c2ccccc2)c1`, for which the Potency is 14.6 µM (active).

In the case of `CC(OC(=O)c1ccc2ccccc2n1)C(=O)c1ccccc1` (stereo not given), the Potency result was “inactive”. As to `COc1ccccc1NC(=O)C1=C(C)Nc2ncnn2C1c1ccc(C)o1` (stereo not given), the Potency entry is “inactive”.

In the case of `CC(=O)Nc1ccc(S(=O)(=O)N(C)c2nc3ccccc3nc2Cl)cc1`, the Potency result was “inactive”.

In the case of `CC(=O)Cc1nsc(NC(=O)c2ccc(Cl)cc2Cl)n1`, the Potency entry is “inactive”. For the compound `CCOC(=O)c1c(NC(=O)CN2C(=O)NC3(CCC(C)CC3)C2=O)sc(C)c1CC` (stereo not given), the Potency entry was “inactive”.

`Cc1cccc(N(C(=O)Cn2nnc(-c3ccc(C)o3)n2)C(C(=O)NC2CCCC2)c2ccncc2)c1` (stereo not given): the Potency result was “inactive”. In the case of `CCCCCc1c(-c2ccc(OC)c(OC)c2)ncn1CCc1ccccc1OC`, the Potency is 2.31 µM (active). Consider `COc1ccc(S(=O)(=O)N2CCC(C(=O)NCCC(=O)NCc3cccc(OC)c3)CC2)cc1`, for which the Potency entry was “inactive”. For the compound `Cc1ccc(S(=O)(=O)N2CCCCC2)cc1NC(=O)c1cccnc1`, the Potency result is “inactive”. Regarding `CC1C(C)N(C(=O)CCl)c2ccccc2N1C(=O)CCl` (stereo not given), the Potency is 0.58 µM (active). With `O=C(O)c1ccc(Cn2c(=S)[nH]c3cc(Cl)ccc3c2=O)cc1`, the Potency entry is “inactive”. Same read-out and setting: as for `Cc1onc(-c2ccccc2)c1C(=O)N=C(N)c1ccc(Cl)cc1`, the entry is “inactive”; as for `COc1ccc(OC)c(C(=O)NC2CCCc3c2cnn3-c2cc(C)cc(C)c2)c1` (stereo not given), 29.1 µM (active). Regarding `COc1ccc(-c2ccc(CN3C(CC(C)C)C(=O)N(Cc4cn(CC5CCCCC5)nn4)CCS3(=O)=O)cc2)cc1` (stereo not given), the Potency is 18.4 µM (active). On to `O=C(CCc1ccc(O)cc1)NN=Cc1cc(Br)ccc1O`, for which the Potency is 8.2 µM (active). On the same count and under the same terms, the value for `Cc1cccc(-c2nc(SCC(=O)Nc3cc(C)on3)c3c(=O)n(C)c(=O)n(C)c3n2)c1` was “inactive”; that for `Cc1ccc(S(=O)(=O)c2nnn3c2nc(N2CCN(c4ccccc4F)CC2)c2cc(Cl)ccc23)cc1C` was “inactive”. Take `COc1cccc(C(NC(C)=O)c2nc(-c3cnc4ccccc4c3)cs2)c1` (stereo not given): the Potency result is “inactive”. In the case of `Fc1ccc2[nH]c3c(N4CCN(Cc5ccc6c(c5)OCO6)CC4)ncnc3c2c1`, the Potency was 2.31 µM (active). As for `OCCN1CCN(c2ncnc3c2ncn3[C@H]2CN(Cc3ccco3)C[C@@H](CO)O2)CC1`, the Potency entry is “inactive”.

Take `CN(N)c1nc(N2CCCC2)nc(N2CCCC2)n1`: the Potency result was “inactive”. On the same count and under the same terms, as for `CN(CC(=O)NCc1ccc2c(c1)OCO2)CC(=O)Nc1ccc(F)c(F)c1F`, the entry is “inactive”; as for `CC1Cc2[nH][nH]c(=O)c2C(C2CC2)O1` (stereo not given), “inactive”. On to `COCCN(C(=S)Nc1ccccc1OC)C1CCN(C(C)C)CC1`, for which the Potency result was “inactive”. Turning to `CC(C)N(C(=O)Cn1cc(S(=O)(=O)CC(=O)N2CCOCC2)c2ccccc21)C(C)C`, the Potency entry was “inactive”.

As to `CCOc1ccc(NC(=S)N2CCC(NC(=O)c3ccccc3)CC2)cc1`, the Potency result is “inactive”. On to `NS(=O)(=O)c1ccc(CCNC(=O)CNC(=O)Cc2ccccc2)cc1`, for which the Potency entry is “inactive”. For the compound `Cc1cc(-c2ccnc(-n3ncc(C(=O)NC(C)(C)CO)c3C3CC3)n2)c(C)s1`, the activity change, negative = growth inhibition is 3.64% [at 9.04 µM] (inactive).

Regarding `O=C(NCC(=O)N(CC1CCCO1)C(C(=O)NC1CCCCC1)c1ccccc1)c1ccco1` (stereo not given), the Potency result was “inactive”. The same measure, in the same setting: as for `CC(C)C[C@H](NC(=O)N1CCn2c1nc1ccccc12)C(=O)NC1CC1`, the entry is “inactive”; as for `COc1ccc(N/C=C(\C2OC(=O)c3ccccc32)[N+](=O)[O-])cc1` (stereo not given), “inactive”. `CCC(=O)N1CCc2cc(CNC(=O)Nc3ccccc3Cl)ccc21`: the Potency entry is “inactive”. As for `COc1cc(NS(=O)(=O)c2ccc(NC(=O)c3ccc([N+](=O)[O-])cc3)cc2)ncn1`, the Potency entry is “inactive”. Same read-out and setting: the value for `CC(=O)C1=C(C)NC(=O)NC1c1ccc2c(c1)OCO2` (stereo not given) was “inactive”; that for `O=C1NC[C@@H](CCCCN2CCN(CCc3ccc(O)cc3)C(=O)C2=O)N(CC2CCCCC2)C1=O` was “inactive”; that for `CCN(CC)C(=O)C1=C(C)N(Cc2ccc(F)cc2)C(=O)C(CC(=O)NC2CCCC2)C1` (stereo not given) was “inactive”. In the case of `CCN(CC(=O)NCc1ccc(Cl)cc1)C(=O)c1c(C)noc1C`, the Potency entry is “inactive”. With `CCOC(=O)C1CCCN(C(=O)c2ccc3c(c2)sc2nc(-c4ccc(CC)cc4)cn23)C1` (stereo not given), the Potency is 4.11 µM (active).

In the case of `CCOc1ccc2[nH]c(=O)c(CN(CCCO)C(C)=O)cc2c1`, the Potency entry was “inactive”. Turning to `Cc1cc(C(=O)Nc2cccc(C(F)(F)F)c2)c2c(C)nn(-c3cccc(F)c3)c2n1`, the Potency was 18.4 µM (active). On the same count and under the same terms, the value for `Cc1cc(C)n(-c2c(F)c(F)c(COC(=O)c3ccccc3)c(F)c2F)n1` was “inactive”; that for `O=C(CSC1=Nc2ccccc2C2=NC(CC(=O)NCc3ccco3)C(=O)N12)NCc1ccco1` (stereo not given) was “inactive”. Same read-out and setting: as for `O=S(=O)(c1ccccc1)N1CCc2ccccc21`, the entry is “inactive”; as for `COC1=CC(=O)OC(C)(c2ccccc2)C1` (stereo not given), “inactive”; as for `Cc1cc(O)c(C2(O)C(=O)Nc3ccccc32)cc1C` (stereo not given), “inactive”. The same measure, in the same setting: the value for `Cn1nnnc1SCc1cc(=O)[nH]c2ccccc12` was “inactive”.

As for `O=C(CCC(=O)N1CCCC1)Nc1ccc([N+](=O)[O-])cc1`, the Potency entry was “inactive”. For `CCOC(=O)N1CCN(C(=O)c2cc3c(-c4ccc(Cl)cc4)nn(C)c3s2)CC1`, the Potency is 16.4 µM (active).

On to `CC(=O)c1ccc(NC(=O)C2CCN(S(=O)(=O)c3c(C)noc3/C=C/c3ccc(C)cc3)CC2)cc1`, for which the Potency entry was “inactive”.
